{
  "source": "PubChem BioAssay (NCI)",
  "note": "The panel holds about 79,000 compounds, 15% with a hit somewhere; the sample as a whole holds those more often. Unmarked numbers belong to inactive results. Active and inactive are the calls of the source. Cut-off read from the data, not from the text of the source: active = growth inhibition above about 70%; inactive = the rest.",
  "data": [
    {"assay": "NCI Yeast Anticancer Drug Screen. Data for the cln2 rad14 strain (AID 165);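 note: 0% = growth equal to vehicle treated cultures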", "conditions": "S. cerevisiae cln2 rad14 strain, at 50.0 µM, stronger effect = higher value", "summary_of_the_method": "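Relative to vehicle controls, growth inhibition of compound-treated cln2 rad14 yeast was recorded.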", "values": [
      {"smiles": "O=[N+]([O-])c1ccc(-c2ccc(-c3csc(Nc4ccccc4)n3)o2)cc1", "growth inhibition": "90.8% (active)"},
      {"smiles": "C1=C(C2=C[P+](c3ccccc3)(c3ccccc3)C=C(c3ccccc3)O2)OC(c2ccccc2)=C[P+]1(c1ccccc1)c1ccccc1", "growth inhibition": "71% (active)"},
      {"smiles": "Cc1ccc(C2C(O)=C(c3ccccc3)Sc3ccc(C)cc32)cc1", "note": "(centres undefined)", "growth inhibition": "23.2%"},
      {"smiles": "CCc1n[nH]c(CC)c1CCCCCCOc1ccc(OC)cc1Cl", "growth inhibition": "89.7% (active)"},
      {"smiles": "C=C1CC[C@H]2C(C)=CC[C@@H]3[C@H](OC(=O)[C@H]3CN3CCN(c4ccc(C)c([N+](=O)[O-])c4)CC3)[C@@H]12", "growth inhibition": "63%"},
      {"smiles": "C(CCCCCN1CCCCC1)CCCCN1CCCCC1", "growth inhibition": "6.75%"},
      {"smiles": "CN(Cc1cnc2nc(N)nc(N)c2n1)c1ccc(C(=O)NC(CCC(=O)O)C(=O)O)cc1C(F)(F)F", "note": "(centres undefined)", "growth inhibition": "29%"},
      {"smiles": "CC(C(=O)O)C(N)C(=O)O", "note": "(centres undefined)", "growth inhibition": "99.5% (active)"},
      {"smiles": "CCCCCCCCCCN(CCCCCCCCCC)C1CC(OC2CC(O)(C(O)CO)Cc3c(O)c4c(c(O)c32)C(=O)c2c(OC)cccc2C4=O)OC(C)C1O", "note": "(centres undefined)", "growth inhibition": "81.8% (active)"},
      {"smiles": "COc1ccc(OCC(O)CN2CCN(c3cccc(Cl)c3)CC2)cc1", "note": "(centres undefined)", "growth inhibition": "33.6%"},
      {"smiles": "O=C(O)c1ccccc1C(=O)c1ccc2c(c1)Cc1ccccc1-2", "growth inhibition": "74.8% (active)"},
      {"smiles": "Cc1cc(C2c3ccccc3-c3ccccc32)cc(C)c1O", "growth inhibition": "97.3% (active)"},
      {"smiles": "CC(C)(C)c1cc(Cl)c(O)c(Cc2cc(C(C)(C)C)cc(Cl)c2O)c1", "growth inhibition": "82% (active)"},
      {"smiles": "COc1cccc(/C=C/C(C)=O)c1OC", "growth inhibition": "21.9%"}
    ]}
  ]
}
